Some test systems named below: NCI-H23 lung; NCI-H226 lung; NCI-H322M lung; HOP-62 NSCLC; NCI-H460 lung; HOP-92 NSCLC; NCI-H522 lung; A549/ATCC NSCLC; 786-0 renal; COLO 205 colon; DU-145 prostate; K-562 leukemia; MALME-3M melanoma; MDA-MB-231 breast; RXF 393 renal; SF-268 CNS; SF-295 CNS; SF-539 CNS; UACC-257 melanoma; M14 melanoma.
Common to all, as to assay: NCI-60 one-dose screen, 48 h (100 = growth as untreated, 0 = no growth, -100 = all killed)
Common to all, as to conditions: 10 µM unless noted

Consider seven compounds from PubChem BioAssay (NCI).

About 83,000 compounds went through this panel and 20% of them were active in at least one assay; those are over-represented in the sample as a whole.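 For each line, cells grew in 96-well plates with the test compound present at a single concentration for 48 hours.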 A number with no mark means an inactive call. The source made the active and inactive calls. Rule for the calls: active = growth percent below 10; inactive = the rest.

For `O=C(O)c1ccc(Nc2ncc3c(n2)-c2ccc(Cl)cc2C(c2c(F)cccc2F)=NC3)cc1`, the growth in the test with NCI-H23 lung is 64.9%; in the test with NCI-H226 lung, 51.7%; in the test with NCI-H322M lung, 89%; in the test with HOP-62 NSCLC, 37.7%; in the test on NCI-H460 lung it was 39.5%; in the test with HOP-92 NSCLC, 54.4%. Besides, the growth was 29.9% in the test on NCI-H522 lung; 30% with A549/ATCC NSCLC; 63% in the test on 786-0 renal; 2.8% (active) in the test on COLO 205 colon; 72.1% with DU-145 prostate; 23.3% in the test with K-562 leukemia. Moreover, the growth is 76.5% in the test with MALME-3M melanoma; 51.7% in the test with MDA-MB-231 breast; 43.8% with RXF 393 renal; 52.6% in the test with SF-268 CNS; 39.3% in the test with SF-295 CNS; 59.4% with SF-539 CNS. For the same compound, the values for the growth with UACC-257 melanoma and in the test on M14 melanoma were 46.4% and 57.5%, respectively.

Regarding `O=C1OCC2=C1C(c1cccc(F)c1)c1cc3c(cc1N2CCO)OCCO3` (stereo not given), the growth is 25.4% with NCI-H23 lung; 26.2% in the test with NCI-H226 lung; 45.3% in the test with NCI-H322M lung; 30.5% with HOP-62 NSCLC; 9.42% (active) in the test on NCI-H460 lung; 66.6% in the test on HOP-92 NSCLC. Besides, the growth with NCI-H522 lung is 17.1%; in the test on A549/ATCC NSCLC it was 18.1%; in the test with 786-0 renal, 26.4%; with COLO 205 colon it was -5.04% (active); in the test with DU-145 prostate, 14.3%; with K-562 leukemia it was 8.66% (active). For the same compound, the growth is 46.2% in the test with MALME-3M melanoma; 24.8% in the test on MDA-MB-231 breast; 4.45% (active) in the test on RXF 393 renal; 34.5% in the test with SF-268 CNS; -15.9% (active) in the test with SF-295 CNS; -31.7% (active) in the test on SF-539 CNS. Moreover, the growth is 89% with UACC-257 melanoma and -9.63% (active) with M14 melanoma.

For the compound `COCC(=O)NC/C=C/c1ccc2ncnc(Nc3ccc(Oc4ccc(C)nc4)c(C)c3)c2c1`, the growth was 39.3% with NCI-H23 lung; 53.5% in the test on NCI-H226 lung; 10.8% in the test with NCI-H322M lung; 58.8% in the test with HOP-62 NSCLC; 50.7% in the test with NCI-H460 lung; 23.8% with HOP-92 NSCLC. The growth in the test with NCI-H522 lung was 14.8%; with A549/ATCC NSCLC it was 46%; with 786-0 renal, 55%; in the test with COLO 205 colon it was 9.48% (active); in the test on DU-145 prostate, 30.7%; with K-562 leukemia it was 47.9%. Further, the growth in the test on MALME-3M melanoma is 4.79% (active); in the test with MDA-MB-231 breast, 42.7%; in the test with RXF 393 renal, 45.4%; in the test with SF-268 CNS, 52.3%; in the test with SF-295 CNS, 62.4%; with SF-539 CNS, 48%. Moreover, the growth in the test with UACC-257 melanoma is 24.6%; in the test on M14 melanoma it was 13.1%.

In the case of `CC(=O)c1c(C)c2cnc(Nc3ccc(N4CCNCC4)cn3)nc2n(C2CCCC2)c1=O`, the growth with NCI-H23 lung was 50.9%; in the test on NCI-H226 lung it was 52.7%; in the test with NCI-H322M lung it was 31.9%; in the test with HOP-62 NSCLC, 42%; with NCI-H460 lung it was 14.1%; with HOP-92 NSCLC, 66%. Also, the growth in the test on NCI-H522 lung was -76.7% (active); in the test on A549/ATCC NSCLC, 22.6%; in the test on 786-0 renal it was 24.9%; with COLO 205 colon it was 18.5%; with DU-145 prostate, 39.1%; in the test on K-562 leukemia, 6.83% (active). Further, the growth was 2.27% (active) in the test with MALME-3M melanoma; 36.5% with MDA-MB-231 breast; -0.541% (active) in the test on RXF 393 renal; 46.7% with SF-268 CNS; 70.3% with SF-295 CNS; 27.4% in the test on SF-539 CNS. Further, the results for the growth with UACC-257 melanoma and with M14 melanoma were -11.7% (active) and 29.2%, respectively.

With `CN1CCN(CCOc2cc(OC3CCOCC3)c3c(Nc4c(Cl)ccc5c4OCO5)ncnc3c2)CC1`, the growth with NCI-H23 lung is 81.4%; in the test with NCI-H226 lung, 100%; in the test on NCI-H322M lung, 2.76% (active); with HOP-62 NSCLC it was 29.7%; in the test on NCI-H460 lung, 89.9%; in the test on HOP-92 NSCLC, 35.3%. Also, the growth was 11.5% in the test on NCI-H522 lung; 24.8% in the test on A549/ATCC NSCLC; 48.1% with 786-0 renal; 42.5% with COLO 205 colon; 43.8% in the test with DU-145 prostate; 5.29% (active) in the test on K-562 leukemia. Also, the growth in the test with MALME-3M melanoma was 98.3%; with MDA-MB-231 breast it was 61.3%; in the test on RXF 393 renal, 31.6%; with SF-268 CNS, 61.4%; with SF-295 CNS it was 77.8%; with SF-539 CNS, 60%. Further, the growth in the test with UACC-257 melanoma was 82.7%; in the test on M14 melanoma it was 79.4%.

As for `Cc1cc(-c2cc(OC(=O)c3ccccc3)ccc2Cl)cc2nnc(Nc3ccc(OCCN4CCCC4)cc3)nc12`, the growth was 78.9% in the test on NCI-H23 lung; 78.6% in the test with NCI-H226 lung; 102% in the test with NCI-H322M lung; 50.2% with HOP-62 NSCLC; 81.6% with NCI-H460 lung; 40.8% in the test on HOP-92 NSCLC. In addition, the growth with NCI-H522 lung is 49.2%; with A549/ATCC NSCLC, 69.4%; in the test on 786-0 renal, 98.9%; in the test with COLO 205 colon, 62.8%; in the test with DU-145 prostate it was 83.2%; with K-562 leukemia it was -21.5% (active). Further, the growth in the test on MALME-3M melanoma is 79.2%; with MDA-MB-231 breast, 70.6%; in the test on RXF 393 renal, 59.3%; in the test with SF-268 CNS, 92.8%; with SF-295 CNS it was 92.7%; in the test on SF-539 CNS, 87.1%. For the same compound, the growth is 52.1% in the test on UACC-257 melanoma and -8.09% (active) in the test with M14 melanoma.

Regarding `C[C@H](NC(=O)c1c(N)nn2cccnc12)c1cc2cccc(C#Cc3cnn(C)c3)c2c(=O)n1-c1ccccc1`, the growth was 40.9% with NCI-H23 lung; 70.3% in the test with NCI-H226 lung; 53.6% with NCI-H322M lung; 11.8% in the test with HOP-62 NSCLC; 30.4% in the test on NCI-H460 lung; 9.5% (active) with HOP-92 NSCLC. For the same compound, the growth with NCI-H522 lung is 14.1%; in the test on A549/ATCC NSCLC, 20.3%; in the test with 786-0 renal it was 19.1%; in the test on COLO 205 colon it was -11.7% (active); with DU-145 prostate, 34.6%; in the test with K-562 leukemia it was 17.4%. In addition, the growth was 50.1% in the test with MALME-3M melanoma; 37.8% in the test on MDA-MB-231 breast; -16% (active) in the test with RXF 393 renal; 25.3% with SF-268 CNS; 11.6% in the test with SF-295 CNS; 21.7% in the test with SF-539 CNS. Also, the growth in the test on UACC-257 melanoma is 39.1%; in the test on M14 melanoma, 29.5%.
